About 8,600 (12%) of roughly 69,000 compounds showed an effect of 50% or more. The sample as a whole holds a higher share of strong results than the screen did.
test system: Plasmodium berghei; assay: Screen against P. berghei liver stage (PbLuc), transformed with Luciferase, at 10uM; assay type: functional, HepG2; details: tested at 10 uM

Compound | INHIBITION [%]
O=C(CCN1CCN(c2ccc3nncn3n2)CC1)N1CCCCC1 | -19.9
O=C(Nc1nc2c(s1)CN(S(=O)(=O)C1CC1)CC2)c1ccc(=O)[nH]c1 | 31.9
CCN(C)C1COC2(CCN(C(=O)c3cccc(Cl)c3)CC2)C1 (stereo unspecified) | 0.112
CCN1CC2(CC1=O)CN(C(=O)COC)CCN(S(C)(=O)=O)C2 (stereo unspecified) | 63
c1cncc(COc2ccccc2CNC2CCc3ncnn3C2)c1 (stereo unspecified) | -4.823
CC(=O)NCCNC(=O)CN1CCCCC1Cn1cncn1 (stereo unspecified) | -15.5
Cn1cncc1-c1nnc([C@H]2CCN(CC(C)(C)C)C2)o1 | 57.4
Cc1nnc2n1CCN(CCOc1ccc(C(C)(C)C)cc1)C2 | 13.3
CO[C@H]1CCN(C(=O)c2cc(C)on2)C[C@@H]1Cc1ccccc1 | 2.58
Cc1ccccc1CSc1nc(N)cc(N2CC[C@@H](O)C2)n1 | 42.1
CC(C)c1nc(CNC2CCN(C(=O)OC(C)(C)C)CC2)cs1 | 47
CCC[C@H]1CN(S(C)(=O)=O)C[C@@H]1NC(=O)COC(C)C | 34.9
Cc1ccc(C(=O)N2CCC3(CC2)CCN(CCN(C)C)C3=O)cn1 | 28.2
Cc1cnc(N2CCN3C[C@H](OCc4ccccn4)C[C@H]3C2)nc1 | 42.3
COC[C@@H]1CCC[C@]12CN(S(=O)(=O)c1cccs1)CCO2 | 54.1
Cc1csc(CN2CCC[C@]3(C[C@@H](Oc4ccccn4)CO3)C2)n1 | 64.4
CCOc1cccc(C(C(=O)O)N(C)Cc2cc(C)no2)c1 (stereo unspecified) | -24.6
O=C1CNc2ncnc(N3CCN(c4ccccc4F)CC3)c2N1 | 59
CN(C)C(=O)CNS(=O)(=O)c1cc(Br)ccc1F | 42.4
CC(CN1CCCC1=O)NC(=O)Nc1cccnc1-n1cccn1 (stereo unspecified) | 4.66
COCC1CN(c2ccc(C)nn2)Cc2cnn(CC3CCOCC3)c21 (stereo unspecified) | 13.6
NC1CCCCN(Cc2cc(C3CCCCC3)no2)C1 (stereo unspecified) | 57.8

Compound | INHIBITION [%]
COCC1CN(C(=O)Cc2ccccn2)Cc2c1cnn2CC1CC1 (stereo unspecified) | 15.9
COc1ncc(NC(=O)c2ccco2)c(OC)n1 | 36.6
CCOCCN1CCN([C@@H]2c3ccccc3C3(CCNCC3)[C@H]2O)CC1 | 29.4
O=C([C@H]1COC[C@H]2CN(C3CCCC3)C[C@H]21)N1CCOCC1 | 74.7
Cc1cccc(C(=O)N2CCn3c(CN4CCN(C)CC4)cnc3C2)n1 | 68.4
CC(=O)N1C[C@H]2CC[C@@H](C1)N(C(=O)CCc1n[nH]c3c1CCCC3)C2 | 48.5
CCCn1ncc(-c2ccnc(NC3CCCc4ccccc43)n2)c1C (stereo unspecified) | 77.2
COC(=O)c1cccn1C1CCN(Cc2cccnc2)CC1 | 11.6
CN(C)S(=O)(=O)N1CCN(c2ccnc(N3CCCC3)n2)CC1 | 5.14
Cc1ccoc1CNC(C)c1nnc2n1CCCC2 (stereo unspecified) | 34.1
CCC(CNC1CCN(C(C)=O)CC1)Oc1ccccc1Cl (stereo unspecified) | 42
CCS(=O)(=O)N1CCCC(c2ccnc(N(C)C)c2)C1 (stereo unspecified) | 0.301
Cc1nn(C)cc1CN1C[C@H]2CC[C@@H](C1)N(Cc1c(C)noc1C)C2=O | -4.4
CCc1nc(C2CCCN(C(=O)c3ccc(F)cc3)C2)no1 (stereo unspecified) | 27.4
Cc1ccc(CN2CC[C@H]3[C@H]2CCN3S(=O)(=O)C2CC2)cc1 | 8.85
OCc1csc(N2CCN(Cc3cccc(F)c3)CC2)n1 | 28.7
COc1cccc(CN2CCCC2c2c(C)nn(C)c2C)c1 (stereo unspecified) | -14.8
CC(Cc1ccco1)NC(=O)Nc1cnn(CC(N)=O)c1 (stereo unspecified) | 0.0932
CCc1cc(C(F)(F)F)n2nc(C3CCCN3C3CCSCC3)cc2n1 (stereo unspecified) | 18.95
Cc1cc(C)c(CNC(=O)NCCC2CCCO2)c(=O)[nH]1 (stereo unspecified) | 1.82
C=C(C)CN1CCC(NC(=O)NCCc2ccc(N(C)C)cc2)CC1 | 55.4
CCCc1ccc(CN2CCC3(CCC(=O)N(C(C)C(=O)O)C3)CC2)o1 (stereo unspecified) | 1.74

Compound | INHIBITION [%]
CCOc1ncccc1NC(=O)N1CCN(CC(=O)NC)CC1 | -22.91
Cc1nn(C)c2cn(C(C)C(=O)NCc3ccncc3)nc12 (stereo unspecified) | 32.5
COc1ccccc1CC1CCCN(CCC#N)C1 (stereo unspecified) | 9.32
CCn1cnnc1CNC(=O)N(C)Cc1ccc2c(c1)OCCO2 | 30.2
CCc1nc(C2CCCN2Cc2nccn2Cc2ccccc2)no1 (stereo unspecified) | 32
COCCNC(=O)N1CCN(c2cc(F)ccc2F)CC1 | 8.7
CCN1CC[C@@]2(C(=O)N3CCCC3)CCN(S(C)(=O)=O)CC[C@@H]12 | -45.5
Cc1nc(CNc2cccc(Cl)c2Cl)cs1 | 50
CCC1CN(c2ncnc3nc[nH]c23)CCO1 (stereo unspecified) | -2.03
COc1cccc(Cn2ncnc2CCSC)c1 | -32.9
CC1c2ncc(Cn3cncn3)n2CCN1C(=O)c1cscn1 (stereo unspecified) | -6.3
Cc1nc[nH]c1CN1CCCC12CCN(c1nc3ccccc3s1)CC2 | 76.6
CCC(O)CNc1nccc(-c2ccc(C)nc2C)n1 (stereo unspecified) | -8.9
COc1c(C)cnc(CN(C)C2CCN(C3CCOCC3)CC2)c1C | 7.24
CS(=O)(=O)CC1(CNc2cc(C#N)c3cc(Cl)ccc3n2)CC1 | 6.23
O=C(CCCn1cncn1)NC1(c2cccc(Br)c2)CC1 | 27.5
CC(C)N1CCC2(CC1)C[C@@H](O)[C@H](c1ccccc1)NC2=O | 40
O=C(NCCCF)N1CCC(n2ccc(C(F)(F)F)n2)CC1 | 36.3
CSc1nc2cc(C)n(CC(=O)NC(C)C)c2c(=O)n1CC(C)C | 43.9
CC1c2ncc(Cn3cccn3)n2CCN1S(=O)(=O)C1CC1 (stereo unspecified) | 30.3
CCN1CC2(CC1=O)CN(C(=O)C(C)C)CCN(S(C)(=O)=O)C2 (stereo unspecified) | 46.7
CC(C)n1nc(Cn2cccn2)c2c1CN(C1CCOC1)C2 (stereo unspecified) | -12.1

Compound | INHIBITION [%]
CCOCCOC(C)C(=O)NCc1cn2cc(Cl)ccc2n1 (stereo unspecified) | 53.4
CNC(=O)COC1COC2(CCN(Cc3cccnc3)CC2)C1 (stereo unspecified) | 67.3
Cc1cccnc1N1CCN(C(=O)C(C)n2ccnc2C(C)C)CC1 (stereo unspecified) | 17.9
NCCn1nc(C2CCN(C(=O)Cc3ccccc3)C2)c2nccnc21 (stereo unspecified) | 30.4
O=c1oc(-c2cccs2)nn1CC(O)c1ccc(F)cc1 (stereo unspecified) | -23.5
CC(C(=O)Nc1ccccn1)n1ccc(C(F)(F)F)n1 (stereo unspecified) | 11
Cc1ccc(OCC(=O)NS(=O)(=O)c2c(C)noc2C)cc1C | 6.14
CCOC(=O)CNC(=O)NCc1cc(C)n(-c2ccccc2OC)c1C | 63.1
CCOC1CC2(CCN(c3cnccn3)CC2)c2ccccc21 (stereo unspecified) | 37.9
COCc1nnc(NC(=O)c2cn(C(C)C)c3ccc(OC)cc23)s1 | -42.5
CC(C(=O)N1CCCN(c2ccc(C#N)cc2)CC1)n1cccn1 (stereo unspecified) | 10
CCc1ccc(S(=O)(=O)Nc2cc(C(=O)O)ccc2F)s1 | 13.85
Fc1ccc(CNCCn2cccn2)cc1F | 26.9
CCOc1ccccc1OC1CCN(C(=O)c2cnsn2)CC1 | 21.5
COc1nn(C)cc1C(=O)N1CCC(C)CC1 | 49.9
CC(C)Cn1cc2nc(N3CCCC3)[nH]cc-2c1=O | 47.4
Cc1noc(CCNC(=O)NCc2ccc(N3CCCCC3)cc2)n1 | -95.7
Cc1cc2c(=O)n3c(nc2s1)CCN(Cc1[nH]cnc1C)CC3 | 54.4
Cc1nc(C)c(S(=O)(=O)NC(=O)c2ccoc2)s1 | 64.4
Cc1ccccc1C(=O)NC[C@@H]1CCN(C(=O)C2(O)CCCC2)C[C@H]1O | 69.3
Fc1ccc(-c2n[nH]cc2-c2ccnc(NCCN3CCCC3)n2)cc1 | 35.3
O=C(CCc1ccc(F)cc1)NCc1ccnc(NC2CC2)c1 | 53.3

Compound | INHIBITION [%]
CC(CN1CCCC1=O)NC(=O)NCc1ccccc1-n1cccn1 (stereo unspecified) | 48.6
CCCc1noc(C2CC(=O)N(C(C)(C)C)C2)n1 (stereo unspecified) | 31.9
O=C(O)CCc1nc2nccc(C(F)(F)F)n2n1 | -25.6
COC(=O)CC1c2cccnc2C(=O)N1Cc1ccccc1 (stereo unspecified) | 36.6
CN(C)C(CNc1c(NCc2ccco2)c(=O)c1=O)c1ccccc1 (stereo unspecified) | 4.48
Cc1nc2cc(=O)[nH]n2c(C)c1CC(=O)NCc1ccc(C#N)cc1 | 41.2
N[C@@H]1CC[C@@H](Nc2nccc(CCC(F)(F)F)n2)C1 | 7.4
c1cncc(N2CCOCC3(CCCN(Cc4cccs4)C3)C2)c1 (stereo unspecified) | 59.1
O=C(NCc1ncc(-c2ccccc2)o1)NC1CCC(O)CC1 (stereo unspecified) | 61.9
CN(C)[C@@H]1CN(Cc2ccccc2O)C[C@H]1c1cn(C)c2ccccc12 | 49.5
O=C(C1CCC1)N1CCc2onc(Cn3cccn3)c2C1 | 24.5
Cc1noc(C(C)C)c1C(=O)NS(=O)(=O)c1ccc2c(c1)OCCCO2 | 7.9
Cc1ccc(OCCN(C)Cc2nc3c(cnn3C)c(=O)[nH]2)cc1 | 23.7
COc1c(C(=O)NCC2CCCO2)nnn1Cc1ccccc1 (stereo unspecified) | -14.7
CN(CCO)CC1COCCN1C(=O)C1(c2cccs2)CCCC1 (stereo unspecified) | 14.9
COCCN(Cc1ccccn1)C(=O)CC1OCCc2sccc21 (stereo unspecified) | 35
COCCN1CCC2(COCc3cnc(N(C)C)nc32)C1 (stereo unspecified) | -6.23
Cn1ccnc1C(=O)N[C@@H]1CN(Cc2cccs2)[C@@H]2CCCO[C@@H]21 | 22.2
